zVAD death inh: inhibitors of zVAD-triggered necroptosis, primary screen, L929 cells; viability rescue, % at 10 µM; L929 zVAD necroptosis rescue, ATP luminescence, 24 h; with zVAD 60 µM; AID 1377, 2008; hit rate 0.38% among 220,000;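 active = activation, scaled between plate controls, above about 75%, limit read from the data; inactive = activation under that limit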;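 also: 0% = zVAD with DMSO and 100% = DMSO alone without zVAD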
PERK inh: block of dimerizer-induced PERK translation repression, primary screen, PERK inhibitor project, CHO PERK-DD cells, SEAP luminescence, HTS; Eukaryotic translation initiation factor 2-alpha kinase 3 (Homo sapiens), Q9NZJ5; CHO PERK-DD fusion, SEAP luminescence translation reporter; inhibition, % at 5.6 µM; hit rate 0.17% among 220,000;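 active = inhibition above the mean inhibition of all tested compounds plus 3 SD, set separately per screening campaign, cut at about 2.9% in these data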;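 also: PERK kinase domain activated by AP20187 dimerizer at 100 nM; 0% = DMSO with dimerizer and 100% = rapamycin at 8.4 µM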
PKD1 inh: inhibitors of human PKD1 kinase, biochemical, fluorescence polarization | inhibition, % (test concentration not listed) | PKD1 kinase fluorescence polarization assay | hit rate 0.056% among 200,000 | Serine/threonine-protein kinase D1 (Homo sapiens), Q15139; in the data active = inhibition above about 50%
Target sequence (Q15139 whole entry, looked up): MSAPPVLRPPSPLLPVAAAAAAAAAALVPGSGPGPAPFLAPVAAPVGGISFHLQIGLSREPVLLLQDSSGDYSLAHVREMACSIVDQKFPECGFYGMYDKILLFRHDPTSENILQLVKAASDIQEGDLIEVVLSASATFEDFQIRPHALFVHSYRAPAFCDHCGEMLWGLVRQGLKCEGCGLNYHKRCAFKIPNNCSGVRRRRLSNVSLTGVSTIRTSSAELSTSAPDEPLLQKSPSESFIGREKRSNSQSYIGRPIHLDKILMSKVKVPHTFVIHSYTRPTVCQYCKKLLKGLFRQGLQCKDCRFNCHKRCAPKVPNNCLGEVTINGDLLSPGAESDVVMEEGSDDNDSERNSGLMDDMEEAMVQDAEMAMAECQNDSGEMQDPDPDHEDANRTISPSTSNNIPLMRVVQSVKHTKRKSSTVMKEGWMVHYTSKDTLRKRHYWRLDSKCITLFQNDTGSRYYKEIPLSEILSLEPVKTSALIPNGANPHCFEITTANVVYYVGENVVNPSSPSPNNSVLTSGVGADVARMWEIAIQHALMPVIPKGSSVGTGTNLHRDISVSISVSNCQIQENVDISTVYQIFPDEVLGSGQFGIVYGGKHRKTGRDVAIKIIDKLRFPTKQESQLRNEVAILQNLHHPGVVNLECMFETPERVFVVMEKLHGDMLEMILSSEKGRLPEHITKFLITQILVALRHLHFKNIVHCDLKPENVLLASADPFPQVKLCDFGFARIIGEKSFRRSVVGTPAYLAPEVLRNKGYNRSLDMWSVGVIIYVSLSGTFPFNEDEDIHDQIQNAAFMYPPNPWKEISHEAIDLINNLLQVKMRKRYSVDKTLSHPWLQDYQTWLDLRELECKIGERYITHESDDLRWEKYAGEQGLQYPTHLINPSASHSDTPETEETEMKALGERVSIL
WT yeast gro inh: growth inhibition of WT strain, primary screen, mitochondrial fusion inhibitor project, WT and mutant strains, chemical genetic. mitochondrial fusion phenotypic screen. inhibition, % at 10 µM. hit rate 2.1% among 190,000. AID 1362, 2008; in the data active = inhibition above about 58%; tested in S. cerevisiae
DTT redox prof: compounds producing H2O2 with reducing agent – biochemical, NIH compound library profiling, artefact control for MLSCN library redox annotation, primary screen. DTT-dependent redox cycling H2O2, phenol red/HRP absorbance; 100% = 100 µM peroxide control, 0% = buffer. hit rate 0.03% among 200,000. activation, % at 10 µM;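 active = activation of at least 50% relative to the plate's high and low controls in the primary single-dose screen; inactive = activation below 50%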;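 also: compound incubated with DTT at 0.8 mM final as the reducing agent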
TNF death inh: inhibitors of TNF-alpha triggered necroptosis, primary screen, cell-based, Jurkat FADD-/-, single concentration; hit rate 0.068% among 220,000; Jurkat FADD-/- TNF necroptosis rescue, ATP luminescence, 24 h; 0 = TNF only, 100 = no-TNF cells; activation (protection from cell death), % at 10 µM;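 active = activation, meaning protection from cell death, of at least 50% relative to plate controls; inactive = activation below 50%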;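 also: necroptosis triggered by 40 ng/mL TNF-alpha added together with compound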
zVAD necrop conf: inhibitors of zVAD-triggered necroptosis in L929, confirmation, L929 cells, duplicate runs; hit rate 16% among 760; activation (protection from necroptosis), % at 10 µM; AID 463117, 2010; L929 zVAD-induced necroptosis rescue, ATP luminescence, 24 h; shares compounds with zVAD death inh;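 active = mean protection from necroptosis of at least 50% over duplicate tests; inactive = mean protection below 50%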;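 also: 0% = cells with zVAD alone and 100% = vehicle cells without zVAD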
An asterisk follows results filed as active. This is a sample that favours compounds with a hit; in the whole collection about 2.4% have one here.

How did Cc1ccc(S(=O)(=O)N(C)c2ccc(C(=O)Nc3c(C)n(C)n(-c4ccccc4)c3=O)cc2)cc1 do in these assays?
zVAD death inh: 1; PERK inh: 0; PKD1 inh: -4; WT yeast gro inh: -4; DTT redox prof: 0; TNF death inh: -1

Results for CCCCOc1ccccc1/C=N/NC(=O)CC#N ?
zVAD death inh: 1; PERK inh: 1; PKD1 inh: 0; WT yeast gro inh: 3; DTT redox prof: -1; TNF death inh: -1

What do the screens show for `Cc1ccc2c(CSc3nncn3C)cc(=O)oc2c1C`?
zVAD death inh: 4; PERK inh: 0; PKD1 inh: -4; WT yeast gro inh: 5; DTT redox prof: 0; TNF death inh: 1

What do the screens show for `COc1ccc2sc(NC(=O)CC(C)C)nc2c1`?
zVAD death inh: 77*; PERK inh: 0; PKD1 inh: -1; WT yeast gro inh: 14; DTT redox prof: 0; TNF death inh: 4; zVAD necrop conf: 7

Results for Cc1ccccc1-n1c(C)nnc1SCC(=O)N1CCc2ccccc2C1 ?
zVAD death inh: 1; PERK inh: 0; PKD1 inh: 2; WT yeast gro inh: -34; DTT redox prof: 0; TNF death inh: 5

Results for O=C(O)c1cccc2c(/C=N/Nc3ccccn3)c[nH]c12 ?
zVAD death inh: 84*; PERK inh: 1; TNF death inh: 44; zVAD necrop conf: 12

Results for CCn1c(SCc2ccc(C(=O)Nc3nccs3)cc2)nnc1-c1ccc(N)cc1 ?
zVAD death inh: 88*; PERK inh: -2; PKD1 inh: -9; WT yeast gro inh: -13; DTT redox prof: 0; TNF death inh: 17; zVAD necrop conf: 71*

How did Cc1ccnc(NS(=O)(=O)c2cccs2)c1 do in these assays?
zVAD death inh: 0; PERK inh: 1; PKD1 inh: -4; WT yeast gro inh: 20; DTT redox prof: 0; TNF death inh: -1

How did O=C(Nc1ccc(Cl)cc1)Nc1cnccn1 do in these assays?
zVAD death inh: 76*; PERK inh: 1; PKD1 inh: -3; WT yeast gro inh: 3; DTT redox prof: 0; TNF death inh: 0; zVAD necrop conf: 7

How did O=C(Nc1ccc(Cl)cc1)c1ccc(Br)cc1F do in these assays?
zVAD death inh: 3; PERK inh: 0; PKD1 inh: 5; WT yeast gro inh: -1; DTT redox prof: 0; TNF death inh: 1

What do the screens show for `O=C(CN1CCOCC1)Nc1nc2ccc(Br)cc2s1`?
zVAD death inh: 77*; PERK inh: 0; PKD1 inh: -6; WT yeast gro inh: 22; DTT redox prof: 1; TNF death inh: 4; zVAD necrop conf: 16

How did Cn1ncc2c(Nc3ccc4ccccc4c3)ncnc21 do in these assays?
zVAD death inh: 92*; PERK inh: 0; PKD1 inh: -1; WT yeast gro inh: -2; DTT redox prof: 0; TNF death inh: -3; zVAD necrop conf: 3

Results for O=c1[nH]c2c(cnn2-c2ccc(Cl)cc2)c(=O)n1-c1cccc(Cl)c1 ?
zVAD death inh: 2; PERK inh: 1; TNF death inh: 0

Results for Cc1cccc(NC(=O)Nc2cc(C)cc(C)n2)c1 ?
zVAD death inh: 76*; PERK inh: 1; PKD1 inh: -2; WT yeast gro inh: 1; DTT redox prof: -1; TNF death inh: 0; zVAD necrop conf: 3
